# According to PubChem BioAssay (EPA / NIEHS):
# Where “and” joins values, the source holds several entries; their conditions need not be identical. Identical values can stand only once. Records with an inconclusive call do not appear. Calls of active or inactive are those of the source. Rule for the calls: active = hit-call score of the fitted dose curve at least 0.9, where 1 is the maximum; inconclusive = response in the unintended direction; inactive = score below 0.9.
# Tests used:
# [1] = target: human Peripheral-type Benzodiazepine Receptor (PBR), TSPO (gene 706) (UniProt P30536); assay: NVS_MP_hPBR: NovaScreen (NVS) Membrane Protein Assay for human Peripheral-type Benzodiazepine Receptor (PBR) (AID 2283331);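 note: hits reduce radioligand binding relative to DMSO baseline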
# In short: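 Scintillation counts of filter-bound radioligand served as read-out after 1 h chemical dosing of human colonic membrane preparations. Activity was scored as signal loss against DMSO; initial duplicates at 25 uM, confirmatory concentration series afterward.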
# [2] = target: rat Peripheral-type Benzodiazepine Receptor (PBR), Tspo (gene 24230) (UniProt P16257); assay: NVS_MP_rPBR: NovaScreen (NVS) Membrane Protein Assay for rat Peripheral-type Benzodiazepine Receptor (PBR) (AID 2283335)
# In short: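 Rat kidney membranes; radioligand binding with displacement, filter-based scintillation counting, 1 h incubation. Primary screen in duplicate at 25 uM, actives followed in concentration series; loss of binding vs DMSO.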
# [3] = target: Voltage-gated inwardly rectifying potassium channel KCNH2 (Homo sapiens) (UniProt Q12809); assay: NVS_IC_hKhERGCh: NovaScreen (NVS) Ion Channel Assay for human Potassium Channel ERG (KhERGCh) (AID 2283333)
# In short: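 Cell-free radioligand competition binding on hERG protein extracted from CHO cells, read by filter-based scintillation counting 0.75 h after dosing. Primary screen at 25 uM in duplicate, actives followed in concentration series. Signal loss fitted versus DMSO.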
# [4] = target: bovine Gamma-Aminobutyric Acid Type A Receptor Agonist (GABAR Agonist), GABRA1 (gene 780973) (UniProt P08219); assay: NVS_LGIC_bGABAR_Agonist: NovaScreen (NVS) Ligand-Gated Ion Channel Assay for bovine Gamma-Aminobutyric Acid Type A Receptor Agonist (GABAR Agonist) (AID 2283338)
# In short: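 Radioligand binding to bovine cerebellar membranes in agonist format, read by filter-based scintillation counting after 1 h. Primary screen in duplicate at 25 uM, with actives followed in concentration series. Gain of signal versus DMSO.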
# [5] = target: rat Glycine Receptor, Strychnine-sensitive (GlyRStrySens), Glra1 (gene 25674) (UniProt P07727); assay: NVS_LGIC_rGlyRStrySens: NovaScreen (NVS) Ligand-Gated Ion Channel Assay for rat Glycine Receptor, Strychnine-sensitive (GlyRStrySens) (AID 2283341)
# Method: NVS_LGIC_rGlyRStrySens is a biochemical, single-readout assay that uses extracted gene-proteins from Rat spinal cord membranes in a tissue-based cell-free assay. Measurements were taken 1 hour after chemical dosing in a 48-well plate.NVS_LGIC_rGlyRStrySens is one of one assay component(s) measured or calculated from the NVS_LGIC_rGlyRStrySens assay. It is designed to make measurements of radioligand binding, a form of binding reporter, as detected with scintillation counting signals by Filter-based radiodetection technology.Data from the assay component NVS_LGIC_rGlyRStrySens was analyzed into 1 assay endpoint. This assay endpoint, NVS_LGIC_rGlyRStrySens, was analyzed in the positive analysis fitting direction relative to DMSO as the negative control and baseline of activity. Using a type of binding reporter, loss-of-signal activity can be used to understand changes in the binding as they relate to the gene Glra1. Furthermore, this assay endpoint can be referred to as a primary readout, because the performed assay has only produced 1 assay endpoint. To generalize the intended target to other relatable targets, this assay endpoint is annotated to the ion channel intended target family, where the subfamily is ligand-gated ion channel. […]
# rat Peripheral-type Benzodiazepine Receptor (PBR), Tspo (gene 24230), sequence (P16257 whole entry, looked up): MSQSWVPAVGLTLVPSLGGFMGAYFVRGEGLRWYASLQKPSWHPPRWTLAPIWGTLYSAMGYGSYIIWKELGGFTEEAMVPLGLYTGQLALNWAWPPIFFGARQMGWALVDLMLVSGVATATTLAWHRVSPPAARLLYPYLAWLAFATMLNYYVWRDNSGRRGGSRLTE
# human Peripheral-type Benzodiazepine Receptor (PBR), TSPO (gene 706), sequence (P30536 whole entry, looked up): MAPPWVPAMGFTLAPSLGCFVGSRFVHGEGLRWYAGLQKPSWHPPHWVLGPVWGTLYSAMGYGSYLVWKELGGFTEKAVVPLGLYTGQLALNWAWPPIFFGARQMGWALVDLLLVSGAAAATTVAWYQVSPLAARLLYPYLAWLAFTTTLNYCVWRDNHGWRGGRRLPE
# Voltage-gated inwardly rectifying potassium channel KCNH2 (Homo sapiens), sequence (Q12809 whole entry, looked up): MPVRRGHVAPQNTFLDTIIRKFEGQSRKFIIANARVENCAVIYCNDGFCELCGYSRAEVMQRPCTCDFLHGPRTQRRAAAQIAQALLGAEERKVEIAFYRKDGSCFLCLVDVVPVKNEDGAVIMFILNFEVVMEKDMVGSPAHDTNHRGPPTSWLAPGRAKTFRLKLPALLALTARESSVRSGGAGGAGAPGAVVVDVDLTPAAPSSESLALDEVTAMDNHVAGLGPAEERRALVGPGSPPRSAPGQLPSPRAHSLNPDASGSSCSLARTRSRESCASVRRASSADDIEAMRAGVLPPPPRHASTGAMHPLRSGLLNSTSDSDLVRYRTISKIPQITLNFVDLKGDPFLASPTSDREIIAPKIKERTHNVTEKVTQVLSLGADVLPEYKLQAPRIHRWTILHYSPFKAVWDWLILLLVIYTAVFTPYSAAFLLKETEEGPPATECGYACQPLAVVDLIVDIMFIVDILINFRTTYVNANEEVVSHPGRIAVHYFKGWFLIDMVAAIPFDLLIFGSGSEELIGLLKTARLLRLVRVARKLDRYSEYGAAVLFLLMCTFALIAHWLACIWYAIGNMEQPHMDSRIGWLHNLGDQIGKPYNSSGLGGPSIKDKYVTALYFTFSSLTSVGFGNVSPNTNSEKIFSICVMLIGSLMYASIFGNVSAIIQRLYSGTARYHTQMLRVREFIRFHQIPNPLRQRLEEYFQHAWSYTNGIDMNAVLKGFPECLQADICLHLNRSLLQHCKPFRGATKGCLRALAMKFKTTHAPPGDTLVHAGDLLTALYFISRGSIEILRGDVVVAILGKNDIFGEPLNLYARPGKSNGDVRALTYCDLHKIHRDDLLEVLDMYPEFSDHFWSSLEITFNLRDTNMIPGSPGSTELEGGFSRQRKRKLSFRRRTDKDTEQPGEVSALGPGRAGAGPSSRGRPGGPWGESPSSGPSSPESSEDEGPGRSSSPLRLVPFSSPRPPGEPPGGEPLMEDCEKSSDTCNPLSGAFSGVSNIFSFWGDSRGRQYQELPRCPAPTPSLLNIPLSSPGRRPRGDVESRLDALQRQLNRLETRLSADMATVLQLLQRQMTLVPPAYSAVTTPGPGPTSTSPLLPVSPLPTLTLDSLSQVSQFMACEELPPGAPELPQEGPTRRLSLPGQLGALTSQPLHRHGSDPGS
# rat Glycine Receptor, Strychnine-sensitive (GlyRStrySens), Glra1 (gene 25674), sequence (P07727 whole entry, looked up): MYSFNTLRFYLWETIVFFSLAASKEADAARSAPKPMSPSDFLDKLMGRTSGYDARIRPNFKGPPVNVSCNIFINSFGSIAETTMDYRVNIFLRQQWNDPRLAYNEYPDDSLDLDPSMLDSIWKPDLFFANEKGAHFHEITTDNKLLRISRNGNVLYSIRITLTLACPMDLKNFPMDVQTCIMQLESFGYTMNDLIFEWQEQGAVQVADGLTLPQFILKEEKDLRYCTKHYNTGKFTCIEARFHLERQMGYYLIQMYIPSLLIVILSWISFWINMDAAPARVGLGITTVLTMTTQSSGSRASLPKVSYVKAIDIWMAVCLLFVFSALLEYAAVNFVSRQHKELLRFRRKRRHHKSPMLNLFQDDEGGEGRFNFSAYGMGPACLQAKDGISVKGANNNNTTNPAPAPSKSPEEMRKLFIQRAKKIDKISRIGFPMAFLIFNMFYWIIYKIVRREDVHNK
# bovine Gamma-Aminobutyric Acid Type A Receptor Agonist (GABAR Agonist), GABRA1 (gene 780973), sequence (P08219 whole entry, looked up): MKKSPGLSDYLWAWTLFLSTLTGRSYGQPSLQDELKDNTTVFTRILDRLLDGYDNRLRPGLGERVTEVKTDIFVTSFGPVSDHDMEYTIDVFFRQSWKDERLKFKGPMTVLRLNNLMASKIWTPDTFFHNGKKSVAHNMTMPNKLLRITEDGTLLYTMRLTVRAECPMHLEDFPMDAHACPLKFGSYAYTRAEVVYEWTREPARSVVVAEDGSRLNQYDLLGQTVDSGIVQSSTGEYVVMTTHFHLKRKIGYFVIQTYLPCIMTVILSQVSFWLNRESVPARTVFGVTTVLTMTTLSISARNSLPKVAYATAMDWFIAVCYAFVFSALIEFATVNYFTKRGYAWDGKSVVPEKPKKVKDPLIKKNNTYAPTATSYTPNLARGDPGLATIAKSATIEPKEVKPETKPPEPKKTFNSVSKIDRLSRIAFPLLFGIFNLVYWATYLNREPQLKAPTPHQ
smiles,measurement,setting,value
O=C(OC1CCCCC1)c1ccccc1C(=O)OC1CCCCC1,AC50,[1],3.21 µM (active) and 6.79 µM (active)
C[C@H]1CCCC(=O)CCC/C=C/c2cc(O)cc(O)c2C(=O)O1,AC50,[1],1.66 µM (active)
same,AC50,[2],0.346 µM (active)
O=C1C(Cl)=C(Cl)C(=O)c2ccccc21,AC50,[1],7.47 µM (active)
Oc1ccc(-c2ccccc2)cc1,AC50,[1],43.8 µM (active) and 13.8 µM (active)
CC(C)(c1ccc(OCC2CO2)cc1)c1ccc(OCC2CO2)cc1 (stereo unspecified),AC50,[1],7.73 µM (active)
same,AC50,[2],4.31 µM (active)
COP(=O)(OC)O/C(=C\Cl)c1cc(Cl)c(Cl)cc1Cl,AC50,[1],0.401 µM (active)
same,AC50,[2],0.38 µM (active)
CCOC(=O)/C=C(C)/C=C/C[C@@H](C)CCCC(C)C,AC50,[1],33.2 µM (active)
same,AC50,[2],17.6 µM (active)
CCCCCCCCC(=O)NCc1ccc(O)c(OC)c1,AC50,[1],4.12 µM (active)
C=C(C)C(=O)[O][Sn]([CH2]CCC)([CH2]CCC)[CH2]CCC,outcome,[3],inactive
same,outcome,[4],inactive
O=C(O)C(Cl)(Cl)Cl,outcome,[3],inactive
CCC(=O)C(CC(C)N(C)C)(c1ccccc1)c1ccccc1 (stereo unspecified),AC50,[5],18.1 µM (active)
